Tests used:
Assay in all cases: log2 ratio of Biotin-Ahx-Ub-VS probe labelling (fragment/DMSO); higher = less target engagement (more negative = stronger competition), active = hit call of the paper (q ≤ 0.05, log2 ratio ≤ -1)
Settings in all cases: compound concentration: 200 uM; treatment time: 3 h
USP19 = target: T1, USP19 (UniProt O94966)
T1 sequence (whole entry): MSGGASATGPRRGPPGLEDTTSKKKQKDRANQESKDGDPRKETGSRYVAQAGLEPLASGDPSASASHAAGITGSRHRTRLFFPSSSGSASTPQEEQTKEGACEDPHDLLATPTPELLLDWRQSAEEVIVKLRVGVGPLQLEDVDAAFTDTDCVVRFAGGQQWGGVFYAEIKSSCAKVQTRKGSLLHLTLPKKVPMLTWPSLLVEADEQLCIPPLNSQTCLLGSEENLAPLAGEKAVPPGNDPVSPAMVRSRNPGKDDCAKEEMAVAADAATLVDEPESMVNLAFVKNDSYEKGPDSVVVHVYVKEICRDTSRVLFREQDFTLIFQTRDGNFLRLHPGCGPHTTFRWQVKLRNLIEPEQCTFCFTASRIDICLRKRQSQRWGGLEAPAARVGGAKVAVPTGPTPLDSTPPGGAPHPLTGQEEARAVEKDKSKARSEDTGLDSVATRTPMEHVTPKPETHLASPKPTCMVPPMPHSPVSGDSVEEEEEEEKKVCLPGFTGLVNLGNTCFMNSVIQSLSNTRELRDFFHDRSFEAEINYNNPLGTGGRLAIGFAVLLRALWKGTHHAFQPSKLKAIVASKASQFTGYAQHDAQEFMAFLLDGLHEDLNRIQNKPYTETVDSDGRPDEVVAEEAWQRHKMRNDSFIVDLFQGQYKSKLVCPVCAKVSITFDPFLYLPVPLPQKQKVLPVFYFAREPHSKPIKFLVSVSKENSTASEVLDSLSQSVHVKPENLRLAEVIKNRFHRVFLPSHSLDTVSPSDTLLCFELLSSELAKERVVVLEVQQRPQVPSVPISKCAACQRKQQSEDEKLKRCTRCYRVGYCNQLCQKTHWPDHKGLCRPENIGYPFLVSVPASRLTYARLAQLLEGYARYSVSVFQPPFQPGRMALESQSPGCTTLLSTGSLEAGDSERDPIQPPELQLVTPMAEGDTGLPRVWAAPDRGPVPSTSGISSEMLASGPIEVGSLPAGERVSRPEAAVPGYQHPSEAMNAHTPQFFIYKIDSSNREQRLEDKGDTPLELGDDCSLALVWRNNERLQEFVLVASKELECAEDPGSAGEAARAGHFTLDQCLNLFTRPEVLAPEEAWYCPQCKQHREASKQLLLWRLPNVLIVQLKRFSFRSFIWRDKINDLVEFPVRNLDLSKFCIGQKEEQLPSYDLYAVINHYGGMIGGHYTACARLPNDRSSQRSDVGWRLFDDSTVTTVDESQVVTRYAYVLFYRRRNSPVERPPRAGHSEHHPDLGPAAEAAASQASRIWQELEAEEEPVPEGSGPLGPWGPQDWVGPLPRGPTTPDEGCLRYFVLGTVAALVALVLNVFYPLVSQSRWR
In short: (§1)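 The table lists average log2 ratios of fragment over vehicle, from an unpaired t-test on global-median-normalised Spectronaut label-free quantities. Proteins with ≥2 unique peptides were used. Samples were HEK293T lysate (495 µg) treated in triplicate with fragment at 200 µM or vehicle for 3 h, then with Biotin-Ahx-Ub-VS (0.5 µM final) for 1 h, with labelled DUBs NeutrAvidin-enriched and run by diaPASEF LC-MS/MS.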

USP22 = target: T2, USP22 (UniProt Q9UPT9)
T2 sequence (whole entry): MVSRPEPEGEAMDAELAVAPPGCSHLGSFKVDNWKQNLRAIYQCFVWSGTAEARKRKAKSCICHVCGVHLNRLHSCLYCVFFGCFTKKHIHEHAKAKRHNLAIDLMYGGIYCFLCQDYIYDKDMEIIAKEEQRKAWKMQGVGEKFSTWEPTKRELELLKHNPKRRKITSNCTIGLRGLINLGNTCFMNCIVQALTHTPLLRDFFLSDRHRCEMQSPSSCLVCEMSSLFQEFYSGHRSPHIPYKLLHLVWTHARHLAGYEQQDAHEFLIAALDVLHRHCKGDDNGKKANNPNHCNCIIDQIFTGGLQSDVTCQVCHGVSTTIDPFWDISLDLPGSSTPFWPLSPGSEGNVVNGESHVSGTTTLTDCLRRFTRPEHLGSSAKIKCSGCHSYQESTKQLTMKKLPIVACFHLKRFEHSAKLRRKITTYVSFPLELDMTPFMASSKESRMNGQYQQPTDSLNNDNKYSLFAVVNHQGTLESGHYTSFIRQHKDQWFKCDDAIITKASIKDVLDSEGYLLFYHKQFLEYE
In short: as §1

USP24 = USP24 (UniProt Q9UPU5)
In short: as §1

USP25 = target: T3, USP25 (UniProt Q9UHP3)
T3 sequence (whole entry): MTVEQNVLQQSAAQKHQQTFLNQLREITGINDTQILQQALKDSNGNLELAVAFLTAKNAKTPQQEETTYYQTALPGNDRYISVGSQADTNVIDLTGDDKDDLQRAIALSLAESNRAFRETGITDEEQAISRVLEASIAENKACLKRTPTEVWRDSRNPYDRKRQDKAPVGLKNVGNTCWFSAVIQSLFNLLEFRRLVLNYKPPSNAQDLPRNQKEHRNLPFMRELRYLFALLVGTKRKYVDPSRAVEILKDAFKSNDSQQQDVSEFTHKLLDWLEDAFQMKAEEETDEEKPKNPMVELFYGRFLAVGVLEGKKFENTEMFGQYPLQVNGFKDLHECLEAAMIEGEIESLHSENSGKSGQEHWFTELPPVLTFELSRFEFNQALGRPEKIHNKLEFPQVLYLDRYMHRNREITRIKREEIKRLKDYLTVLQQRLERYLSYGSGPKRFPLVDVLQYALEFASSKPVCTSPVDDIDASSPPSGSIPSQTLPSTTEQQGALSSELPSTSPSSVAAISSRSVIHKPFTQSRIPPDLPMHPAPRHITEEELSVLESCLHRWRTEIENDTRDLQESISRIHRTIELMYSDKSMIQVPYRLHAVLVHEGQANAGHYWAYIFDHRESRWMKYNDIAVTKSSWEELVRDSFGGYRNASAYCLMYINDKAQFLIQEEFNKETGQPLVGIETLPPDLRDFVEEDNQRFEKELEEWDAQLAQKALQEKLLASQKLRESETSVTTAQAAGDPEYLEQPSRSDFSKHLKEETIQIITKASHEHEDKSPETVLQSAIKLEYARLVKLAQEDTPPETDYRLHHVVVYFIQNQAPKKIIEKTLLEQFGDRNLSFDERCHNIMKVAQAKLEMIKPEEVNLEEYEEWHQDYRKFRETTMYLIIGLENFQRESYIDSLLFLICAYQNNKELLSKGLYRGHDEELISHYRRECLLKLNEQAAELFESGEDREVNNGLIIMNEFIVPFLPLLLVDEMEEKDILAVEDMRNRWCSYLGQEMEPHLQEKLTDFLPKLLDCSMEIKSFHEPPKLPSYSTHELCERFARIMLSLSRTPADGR
In short: as §1

USP28 = target: T4, USP28 (UniProt Q96RU2)
T4 sequence (whole entry): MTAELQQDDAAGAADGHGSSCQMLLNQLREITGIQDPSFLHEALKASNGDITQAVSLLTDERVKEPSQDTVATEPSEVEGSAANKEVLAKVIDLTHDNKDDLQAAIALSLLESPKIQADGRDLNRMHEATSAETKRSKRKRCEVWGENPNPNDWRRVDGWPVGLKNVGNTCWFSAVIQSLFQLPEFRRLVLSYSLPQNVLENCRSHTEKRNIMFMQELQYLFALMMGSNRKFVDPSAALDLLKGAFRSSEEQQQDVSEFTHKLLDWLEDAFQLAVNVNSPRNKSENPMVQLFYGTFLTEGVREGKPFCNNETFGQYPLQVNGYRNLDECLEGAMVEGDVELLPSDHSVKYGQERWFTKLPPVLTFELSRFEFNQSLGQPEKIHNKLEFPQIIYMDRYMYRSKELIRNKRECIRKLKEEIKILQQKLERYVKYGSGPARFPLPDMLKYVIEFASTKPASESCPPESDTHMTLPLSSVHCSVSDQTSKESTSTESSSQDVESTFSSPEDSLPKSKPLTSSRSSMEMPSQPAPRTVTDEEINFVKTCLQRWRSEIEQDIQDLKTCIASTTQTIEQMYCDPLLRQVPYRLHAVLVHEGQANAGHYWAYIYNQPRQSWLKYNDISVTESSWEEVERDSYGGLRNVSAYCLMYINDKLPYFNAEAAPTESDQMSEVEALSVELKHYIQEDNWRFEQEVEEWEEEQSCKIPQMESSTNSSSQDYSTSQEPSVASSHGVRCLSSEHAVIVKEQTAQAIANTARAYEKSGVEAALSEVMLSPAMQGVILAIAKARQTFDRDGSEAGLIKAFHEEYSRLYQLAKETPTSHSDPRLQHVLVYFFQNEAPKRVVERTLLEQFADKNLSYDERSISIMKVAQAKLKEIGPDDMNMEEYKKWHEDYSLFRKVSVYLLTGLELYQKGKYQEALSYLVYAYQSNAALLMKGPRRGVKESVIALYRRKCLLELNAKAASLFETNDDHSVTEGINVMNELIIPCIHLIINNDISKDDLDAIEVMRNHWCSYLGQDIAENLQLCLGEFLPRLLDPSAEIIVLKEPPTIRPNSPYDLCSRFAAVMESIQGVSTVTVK
In short: as §1

Measured: log2 ratio of Biotin-Ahx-Ub-VS probe labelling

Chain of USP24 (Q9UPU5 whole entry): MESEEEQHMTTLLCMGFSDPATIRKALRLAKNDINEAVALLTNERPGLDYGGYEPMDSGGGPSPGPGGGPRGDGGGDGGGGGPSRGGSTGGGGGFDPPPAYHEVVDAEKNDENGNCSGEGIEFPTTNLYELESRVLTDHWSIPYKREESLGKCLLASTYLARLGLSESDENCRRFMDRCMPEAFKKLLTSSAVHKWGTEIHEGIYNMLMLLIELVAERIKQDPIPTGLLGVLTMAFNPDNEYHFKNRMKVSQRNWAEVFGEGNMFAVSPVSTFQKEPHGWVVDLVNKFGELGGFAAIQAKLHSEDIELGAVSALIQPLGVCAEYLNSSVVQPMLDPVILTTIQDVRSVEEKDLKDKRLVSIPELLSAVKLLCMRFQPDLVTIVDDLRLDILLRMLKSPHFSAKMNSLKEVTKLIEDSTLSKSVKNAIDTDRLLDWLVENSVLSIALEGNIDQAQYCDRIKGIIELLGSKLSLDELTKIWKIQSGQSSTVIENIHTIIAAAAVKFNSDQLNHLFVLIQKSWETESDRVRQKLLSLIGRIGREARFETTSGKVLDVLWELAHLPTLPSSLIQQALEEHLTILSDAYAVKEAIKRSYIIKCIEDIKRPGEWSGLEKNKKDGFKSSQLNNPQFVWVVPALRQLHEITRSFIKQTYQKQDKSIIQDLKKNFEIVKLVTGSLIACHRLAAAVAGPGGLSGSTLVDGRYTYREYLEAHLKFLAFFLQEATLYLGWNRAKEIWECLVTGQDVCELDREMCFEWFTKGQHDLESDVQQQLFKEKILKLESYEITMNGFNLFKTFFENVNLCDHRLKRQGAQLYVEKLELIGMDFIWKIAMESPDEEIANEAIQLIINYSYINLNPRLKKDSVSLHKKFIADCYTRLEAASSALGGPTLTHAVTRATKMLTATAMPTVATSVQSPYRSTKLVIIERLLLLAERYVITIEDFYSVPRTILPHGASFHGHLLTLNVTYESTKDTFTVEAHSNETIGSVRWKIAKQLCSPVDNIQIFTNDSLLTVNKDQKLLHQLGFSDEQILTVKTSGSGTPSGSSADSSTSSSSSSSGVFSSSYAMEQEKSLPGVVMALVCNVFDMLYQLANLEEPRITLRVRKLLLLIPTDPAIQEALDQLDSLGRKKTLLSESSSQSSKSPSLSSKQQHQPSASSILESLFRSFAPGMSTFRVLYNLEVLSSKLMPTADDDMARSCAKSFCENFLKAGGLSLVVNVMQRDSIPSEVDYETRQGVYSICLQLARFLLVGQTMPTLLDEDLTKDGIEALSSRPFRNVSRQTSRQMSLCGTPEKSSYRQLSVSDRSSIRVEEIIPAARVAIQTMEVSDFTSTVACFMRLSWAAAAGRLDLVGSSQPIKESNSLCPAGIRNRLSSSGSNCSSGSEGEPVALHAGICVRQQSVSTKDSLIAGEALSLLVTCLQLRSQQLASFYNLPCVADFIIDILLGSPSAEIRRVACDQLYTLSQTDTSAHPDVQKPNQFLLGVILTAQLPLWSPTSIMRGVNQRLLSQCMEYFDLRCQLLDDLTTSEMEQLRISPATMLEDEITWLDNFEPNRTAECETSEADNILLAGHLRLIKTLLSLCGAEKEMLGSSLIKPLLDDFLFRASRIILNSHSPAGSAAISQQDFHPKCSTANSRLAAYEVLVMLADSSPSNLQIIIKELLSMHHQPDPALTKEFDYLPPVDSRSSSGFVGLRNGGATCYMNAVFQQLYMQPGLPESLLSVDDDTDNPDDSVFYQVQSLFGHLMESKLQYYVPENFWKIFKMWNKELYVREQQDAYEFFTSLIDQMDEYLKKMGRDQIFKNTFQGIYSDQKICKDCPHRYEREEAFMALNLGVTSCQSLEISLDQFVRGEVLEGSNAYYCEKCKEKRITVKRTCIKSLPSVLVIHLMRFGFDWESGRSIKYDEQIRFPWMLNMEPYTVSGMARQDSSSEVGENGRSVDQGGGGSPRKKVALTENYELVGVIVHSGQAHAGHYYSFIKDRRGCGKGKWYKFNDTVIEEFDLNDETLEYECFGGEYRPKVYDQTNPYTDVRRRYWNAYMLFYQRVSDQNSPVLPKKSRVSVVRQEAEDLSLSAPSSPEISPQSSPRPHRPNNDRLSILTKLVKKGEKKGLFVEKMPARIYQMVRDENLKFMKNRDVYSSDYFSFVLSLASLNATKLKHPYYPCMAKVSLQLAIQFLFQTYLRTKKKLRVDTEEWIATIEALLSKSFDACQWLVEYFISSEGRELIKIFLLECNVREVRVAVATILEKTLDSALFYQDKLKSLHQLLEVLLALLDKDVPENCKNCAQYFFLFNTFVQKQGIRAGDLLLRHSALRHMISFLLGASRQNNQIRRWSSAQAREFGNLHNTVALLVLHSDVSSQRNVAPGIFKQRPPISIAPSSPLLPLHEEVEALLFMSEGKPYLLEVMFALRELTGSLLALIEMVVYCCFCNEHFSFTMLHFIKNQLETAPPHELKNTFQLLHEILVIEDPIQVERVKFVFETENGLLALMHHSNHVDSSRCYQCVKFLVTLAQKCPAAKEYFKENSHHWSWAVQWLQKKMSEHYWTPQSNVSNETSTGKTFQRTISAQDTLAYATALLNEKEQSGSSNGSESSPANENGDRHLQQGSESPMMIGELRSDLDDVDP

O=C(CCl)Nc1cccc(NC(=O)c2ccccc2)c1
inactive: USP19 0.0261 | USP22 0.406 | USP24 0.05 | USP25 -0.383 | USP28 -0.173
